Reference: publication PMC7862700, “An all-to-all approach to the identification of sequence-specific readers for epigenetic DNA modifications on cytosine”

How the values were obtained:
Assay in all cases: DAPPL (digital affinity profiling via proximity ligation, sequencing); 10 mM Tris-HCl pH 7.5, 50 mM NaCl, 1 mM DTT, 4% glycerol, room temperature, 30 min; GST-TFs on glutathione beads, 16-mer random dsDNA library, 0.1% formaldehyde crosslink after washing; high values mean tight binding
[1] = target: T1, FEV (Homo sapiens, UniProt Q99581 1-238); conditions: protein: recombinant; tags: N-terminal GST; dsDNA, one strand shown
T1 sequence: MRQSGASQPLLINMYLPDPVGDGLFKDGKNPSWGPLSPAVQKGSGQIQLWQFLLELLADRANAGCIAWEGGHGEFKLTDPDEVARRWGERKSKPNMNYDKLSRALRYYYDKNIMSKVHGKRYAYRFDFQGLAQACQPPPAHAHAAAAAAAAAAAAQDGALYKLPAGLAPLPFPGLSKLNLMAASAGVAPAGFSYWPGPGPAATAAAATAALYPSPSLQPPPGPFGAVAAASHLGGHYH
Procedure, shortened: (§1)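 Human transcription factors fused to GST were expressed in yeast, captured on glutathione beads, given DNA barcodes and pooled with a GST-only negative control. Pools were incubated with 200 nmole of a 16-mer random double-stranded DNA library in Tris/NaCl/DTT/glycerol buffer at room temperature for 30 min. They were then washed, crosslinked with 0.1% formaldehyde, proximity-ligated (BsaI/T4 ligase, 1 h, 37 °C), PCR-amplified and sequenced on an Illumina NextSeq500. Binding signal is each 6-mer's read frequency for a factor divided by its frequency for the GST control.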

[2] = target: ETV5 (Homo sapiens, UniProt P41161 1-510); conditions: protein: recombinant; tags: N-terminal GST; dsDNA, one strand shown
ETV5, sequence (P41161 whole entry): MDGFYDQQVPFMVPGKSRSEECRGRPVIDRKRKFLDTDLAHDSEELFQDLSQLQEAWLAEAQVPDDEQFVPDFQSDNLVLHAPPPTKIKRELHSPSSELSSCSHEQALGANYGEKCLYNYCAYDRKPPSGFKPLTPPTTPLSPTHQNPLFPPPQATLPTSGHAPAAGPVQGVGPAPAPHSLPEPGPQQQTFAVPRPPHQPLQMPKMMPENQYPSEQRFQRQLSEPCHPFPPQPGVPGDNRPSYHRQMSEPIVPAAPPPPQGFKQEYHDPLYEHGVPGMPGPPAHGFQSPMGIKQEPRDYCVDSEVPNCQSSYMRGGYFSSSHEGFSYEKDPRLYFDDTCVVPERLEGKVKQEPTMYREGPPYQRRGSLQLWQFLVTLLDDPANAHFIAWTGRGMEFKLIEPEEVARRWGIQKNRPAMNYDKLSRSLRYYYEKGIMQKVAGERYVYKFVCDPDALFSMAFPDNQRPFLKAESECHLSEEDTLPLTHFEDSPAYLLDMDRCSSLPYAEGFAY
Procedure, shortened: as §1

[3] = target: HSF1 (Homo sapiens, UniProt Q00613 1-529); conditions: protein: recombinant; tags: N-terminal GST; chain copies: 3; dsDNA, one strand shown
HSF1, sequence (Q00613 whole entry): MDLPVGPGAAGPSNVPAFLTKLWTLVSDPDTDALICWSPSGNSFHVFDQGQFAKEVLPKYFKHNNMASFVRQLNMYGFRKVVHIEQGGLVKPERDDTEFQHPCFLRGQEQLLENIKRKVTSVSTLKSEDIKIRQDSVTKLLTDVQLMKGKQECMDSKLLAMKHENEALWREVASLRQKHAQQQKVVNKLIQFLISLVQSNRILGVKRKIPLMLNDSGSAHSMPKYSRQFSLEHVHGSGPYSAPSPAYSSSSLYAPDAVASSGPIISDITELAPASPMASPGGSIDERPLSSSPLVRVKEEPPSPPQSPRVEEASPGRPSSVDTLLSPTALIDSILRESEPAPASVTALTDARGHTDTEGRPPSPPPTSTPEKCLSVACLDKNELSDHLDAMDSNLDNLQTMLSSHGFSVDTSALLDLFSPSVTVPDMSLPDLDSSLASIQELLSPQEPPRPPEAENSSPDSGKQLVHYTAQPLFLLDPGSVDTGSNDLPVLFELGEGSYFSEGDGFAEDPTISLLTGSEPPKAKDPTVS
Procedure, shortened: as §1

[4] = target: T2, SPIC (Homo sapiens, UniProt Q8N5J4 1-248); conditions: protein: recombinant; tags: N-terminal GST; dsDNA, one strand shown
T2 sequence: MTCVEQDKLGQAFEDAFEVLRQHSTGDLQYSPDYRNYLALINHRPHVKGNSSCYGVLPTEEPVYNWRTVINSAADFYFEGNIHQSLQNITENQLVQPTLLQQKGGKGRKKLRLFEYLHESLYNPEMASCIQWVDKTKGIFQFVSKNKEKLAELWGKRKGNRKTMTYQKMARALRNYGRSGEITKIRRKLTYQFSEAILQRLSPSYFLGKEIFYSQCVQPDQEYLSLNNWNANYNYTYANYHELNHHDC
Procedure, shortened: as §1

[5] = target: ELF4 (Homo sapiens, UniProt Q99607 1-663); conditions: protein: recombinant; tags: N-terminal GST; dsDNA, one strand shown
ELF4, sequence (Q99607 whole entry): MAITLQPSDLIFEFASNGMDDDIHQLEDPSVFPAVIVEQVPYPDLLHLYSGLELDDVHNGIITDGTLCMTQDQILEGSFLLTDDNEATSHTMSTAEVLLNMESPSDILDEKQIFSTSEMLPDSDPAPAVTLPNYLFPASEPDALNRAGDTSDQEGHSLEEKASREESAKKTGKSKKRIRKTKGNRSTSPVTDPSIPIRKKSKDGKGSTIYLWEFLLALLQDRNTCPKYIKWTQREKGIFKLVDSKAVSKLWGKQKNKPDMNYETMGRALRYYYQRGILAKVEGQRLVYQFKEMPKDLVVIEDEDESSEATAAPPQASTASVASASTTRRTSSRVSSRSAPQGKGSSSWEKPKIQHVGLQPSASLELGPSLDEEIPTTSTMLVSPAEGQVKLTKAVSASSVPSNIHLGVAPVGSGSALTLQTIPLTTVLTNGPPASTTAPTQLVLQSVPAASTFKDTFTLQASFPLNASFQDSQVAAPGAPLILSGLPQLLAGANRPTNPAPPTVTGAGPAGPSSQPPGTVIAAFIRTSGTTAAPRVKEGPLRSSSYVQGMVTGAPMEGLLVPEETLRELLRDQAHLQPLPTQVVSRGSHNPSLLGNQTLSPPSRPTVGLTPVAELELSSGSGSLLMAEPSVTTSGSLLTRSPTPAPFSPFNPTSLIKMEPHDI
Procedure, shortened: as §1

[6] = target: T3, ELK4 (Homo sapiens, UniProt P28324-2 1-405); conditions: protein: recombinant; tags: N-terminal GST; dsDNA, one strand shown
T3 sequence: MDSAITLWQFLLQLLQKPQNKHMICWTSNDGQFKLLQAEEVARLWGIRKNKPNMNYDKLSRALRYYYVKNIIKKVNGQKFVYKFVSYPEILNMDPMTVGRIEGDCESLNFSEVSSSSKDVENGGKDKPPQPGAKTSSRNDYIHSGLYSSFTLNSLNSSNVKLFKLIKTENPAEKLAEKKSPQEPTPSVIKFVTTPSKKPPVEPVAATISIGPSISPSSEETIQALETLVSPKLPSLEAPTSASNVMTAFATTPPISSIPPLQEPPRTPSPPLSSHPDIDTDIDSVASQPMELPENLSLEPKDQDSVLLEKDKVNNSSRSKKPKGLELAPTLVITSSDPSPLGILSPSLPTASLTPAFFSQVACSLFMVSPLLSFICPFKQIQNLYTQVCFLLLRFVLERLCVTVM
Procedure, shortened: as §1

[7] = target: T4, ETV2 (Homo sapiens, UniProt O00321 1-342); conditions: protein: recombinant; tags: N-terminal GST; dsDNA, one strand shown
T4 sequence: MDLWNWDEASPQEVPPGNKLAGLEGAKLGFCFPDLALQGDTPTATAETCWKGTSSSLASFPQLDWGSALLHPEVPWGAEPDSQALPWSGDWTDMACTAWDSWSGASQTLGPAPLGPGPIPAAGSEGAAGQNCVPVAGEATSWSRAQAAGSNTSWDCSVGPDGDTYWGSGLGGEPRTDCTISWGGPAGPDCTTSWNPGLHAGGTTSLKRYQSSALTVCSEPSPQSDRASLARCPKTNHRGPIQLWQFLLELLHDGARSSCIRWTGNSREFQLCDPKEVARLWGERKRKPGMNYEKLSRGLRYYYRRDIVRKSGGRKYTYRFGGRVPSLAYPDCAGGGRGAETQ
Procedure, shortened: as §1

[8] = target: T5, ELF3 (Homo sapiens, UniProt P78545 1-371); conditions: protein: recombinant; tags: N-terminal GST; dsDNA, one strand shown
T5 sequence: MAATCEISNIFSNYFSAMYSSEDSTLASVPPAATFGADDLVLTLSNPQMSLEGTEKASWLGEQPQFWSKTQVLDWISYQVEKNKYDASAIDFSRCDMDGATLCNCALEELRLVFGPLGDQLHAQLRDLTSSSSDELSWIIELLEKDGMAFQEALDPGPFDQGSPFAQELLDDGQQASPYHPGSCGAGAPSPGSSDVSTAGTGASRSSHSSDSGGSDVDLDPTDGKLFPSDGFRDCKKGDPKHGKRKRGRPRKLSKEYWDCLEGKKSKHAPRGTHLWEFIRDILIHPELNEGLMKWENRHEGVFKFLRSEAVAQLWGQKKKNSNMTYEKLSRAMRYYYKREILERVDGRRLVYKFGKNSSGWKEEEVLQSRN
Procedure, shortened: as §1

[9] = target: CRX (Homo sapiens, UniProt O43186 1-299); conditions: protein: recombinant; tags: N-terminal GST; dsDNA, one strand shown
CRX, sequence (O43186 whole entry): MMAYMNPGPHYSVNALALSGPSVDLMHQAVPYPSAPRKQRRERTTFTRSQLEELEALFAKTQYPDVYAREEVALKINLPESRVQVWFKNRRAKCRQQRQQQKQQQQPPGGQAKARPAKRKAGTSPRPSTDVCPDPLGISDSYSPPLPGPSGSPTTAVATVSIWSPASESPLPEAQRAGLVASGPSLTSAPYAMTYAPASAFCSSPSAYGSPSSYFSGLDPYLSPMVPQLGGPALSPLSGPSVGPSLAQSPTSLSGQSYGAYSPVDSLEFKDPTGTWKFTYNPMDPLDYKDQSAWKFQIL
Procedure, shortened: as §1

[10] = target: ETV1 (Homo sapiens, UniProt P50549 1-477); conditions: protein: recombinant; tags: N-terminal GST; dsDNA, one strand shown
ETV1, sequence (P50549 whole entry): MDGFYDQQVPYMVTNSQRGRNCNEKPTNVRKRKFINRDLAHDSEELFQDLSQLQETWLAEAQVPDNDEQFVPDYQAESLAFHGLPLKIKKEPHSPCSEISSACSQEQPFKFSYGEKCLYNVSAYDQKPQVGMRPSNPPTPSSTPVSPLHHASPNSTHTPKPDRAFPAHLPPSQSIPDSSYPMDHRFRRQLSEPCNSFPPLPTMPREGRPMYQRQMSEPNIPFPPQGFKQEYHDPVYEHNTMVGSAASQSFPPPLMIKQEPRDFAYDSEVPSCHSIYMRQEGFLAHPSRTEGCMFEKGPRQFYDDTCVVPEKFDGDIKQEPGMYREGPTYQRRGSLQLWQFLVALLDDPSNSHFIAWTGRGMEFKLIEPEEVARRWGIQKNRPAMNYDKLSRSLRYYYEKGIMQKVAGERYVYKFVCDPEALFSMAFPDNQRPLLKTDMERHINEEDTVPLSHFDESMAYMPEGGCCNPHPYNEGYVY
Procedure, shortened: as §1

[11] = target: T6, ERF (Homo sapiens, UniProt P50548 1-548); conditions: protein: recombinant; tags: N-terminal GST; dsDNA, one strand shown
T6 sequence: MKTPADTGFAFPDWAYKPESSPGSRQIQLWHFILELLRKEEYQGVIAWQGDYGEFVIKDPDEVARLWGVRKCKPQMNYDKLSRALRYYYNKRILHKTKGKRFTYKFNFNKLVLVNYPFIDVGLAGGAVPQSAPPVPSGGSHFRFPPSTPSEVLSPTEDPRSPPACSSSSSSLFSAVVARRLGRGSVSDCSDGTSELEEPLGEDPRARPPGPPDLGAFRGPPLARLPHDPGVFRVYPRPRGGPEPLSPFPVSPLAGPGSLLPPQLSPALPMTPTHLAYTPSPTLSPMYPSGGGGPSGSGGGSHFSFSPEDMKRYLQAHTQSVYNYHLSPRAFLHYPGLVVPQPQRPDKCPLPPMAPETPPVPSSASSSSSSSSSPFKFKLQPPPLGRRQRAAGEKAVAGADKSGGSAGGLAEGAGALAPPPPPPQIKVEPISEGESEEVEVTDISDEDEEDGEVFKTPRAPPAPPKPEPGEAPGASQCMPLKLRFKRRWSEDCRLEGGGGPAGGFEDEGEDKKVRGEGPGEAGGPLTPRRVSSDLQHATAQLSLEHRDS
Procedure, shortened: as §1

[12] = target: T7, ETV3L (Homo sapiens, UniProt Q6ZN32 1-361); conditions: protein: recombinant; tags: N-terminal GST; dsDNA, one strand shown
T7 sequence: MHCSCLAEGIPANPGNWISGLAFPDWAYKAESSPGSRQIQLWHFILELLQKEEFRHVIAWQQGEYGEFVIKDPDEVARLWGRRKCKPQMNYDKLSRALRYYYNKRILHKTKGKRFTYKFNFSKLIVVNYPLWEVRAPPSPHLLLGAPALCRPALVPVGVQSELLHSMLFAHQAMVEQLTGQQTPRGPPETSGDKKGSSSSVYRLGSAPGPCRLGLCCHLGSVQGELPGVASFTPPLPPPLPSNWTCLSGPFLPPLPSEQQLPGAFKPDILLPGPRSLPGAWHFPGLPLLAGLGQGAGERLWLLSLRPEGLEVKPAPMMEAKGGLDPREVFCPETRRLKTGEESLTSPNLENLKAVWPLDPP
Procedure, shortened: as §1

[13] = target: T8, ETS2 (Homo sapiens, UniProt P15036 1-469); conditions: protein: recombinant; tags: N-terminal GST; dsDNA, one strand shown
T8 sequence: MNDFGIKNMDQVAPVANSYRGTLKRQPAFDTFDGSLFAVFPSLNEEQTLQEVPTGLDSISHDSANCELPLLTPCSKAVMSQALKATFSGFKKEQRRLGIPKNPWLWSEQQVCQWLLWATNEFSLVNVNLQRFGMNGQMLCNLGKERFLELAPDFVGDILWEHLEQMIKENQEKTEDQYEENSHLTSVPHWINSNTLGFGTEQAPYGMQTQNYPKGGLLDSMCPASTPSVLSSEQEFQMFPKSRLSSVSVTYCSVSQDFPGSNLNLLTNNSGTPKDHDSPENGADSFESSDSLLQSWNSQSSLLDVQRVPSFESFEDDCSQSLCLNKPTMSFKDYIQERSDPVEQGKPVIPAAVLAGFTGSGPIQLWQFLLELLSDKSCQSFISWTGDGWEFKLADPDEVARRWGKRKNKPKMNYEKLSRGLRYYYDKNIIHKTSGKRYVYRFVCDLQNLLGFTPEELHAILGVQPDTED
Procedure, shortened: as §1

[14] = target: T9, SPDEF (Homo sapiens, UniProt O95238 1-335); conditions: protein: recombinant; tags: N-terminal GST; dsDNA, one strand shown
T9 sequence: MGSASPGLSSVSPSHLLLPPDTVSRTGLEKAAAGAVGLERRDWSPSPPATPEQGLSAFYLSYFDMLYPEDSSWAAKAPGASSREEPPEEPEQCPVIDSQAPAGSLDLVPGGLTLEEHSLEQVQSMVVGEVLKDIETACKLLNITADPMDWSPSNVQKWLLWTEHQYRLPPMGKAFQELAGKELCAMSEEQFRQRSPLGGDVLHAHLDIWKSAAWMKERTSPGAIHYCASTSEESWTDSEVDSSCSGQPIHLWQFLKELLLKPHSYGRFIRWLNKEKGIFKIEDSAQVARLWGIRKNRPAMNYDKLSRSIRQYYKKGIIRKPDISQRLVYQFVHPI
Procedure, shortened: as §1

[15] = target: T10, ETV7 (Homo sapiens, UniProt Q9Y603 1-341); conditions: protein: recombinant; tags: N-terminal GST; dsDNA, one strand shown
T10 sequence: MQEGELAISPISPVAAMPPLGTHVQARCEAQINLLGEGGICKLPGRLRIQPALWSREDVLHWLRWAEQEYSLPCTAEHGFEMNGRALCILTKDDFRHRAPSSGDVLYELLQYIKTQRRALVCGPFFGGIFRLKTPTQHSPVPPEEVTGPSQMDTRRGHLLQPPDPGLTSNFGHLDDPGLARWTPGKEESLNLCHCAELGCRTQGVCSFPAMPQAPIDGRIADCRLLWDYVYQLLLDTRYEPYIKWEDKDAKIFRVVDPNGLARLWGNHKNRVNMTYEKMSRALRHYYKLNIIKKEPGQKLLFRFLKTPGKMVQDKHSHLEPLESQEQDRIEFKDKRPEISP
Procedure, shortened: as §1

[16] = target: T11, ELF5 (Homo sapiens, UniProt Q9UKW6-2 1-255); conditions: protein: recombinant; tags: N-terminal GST; dsDNA, one strand shown
T11 sequence: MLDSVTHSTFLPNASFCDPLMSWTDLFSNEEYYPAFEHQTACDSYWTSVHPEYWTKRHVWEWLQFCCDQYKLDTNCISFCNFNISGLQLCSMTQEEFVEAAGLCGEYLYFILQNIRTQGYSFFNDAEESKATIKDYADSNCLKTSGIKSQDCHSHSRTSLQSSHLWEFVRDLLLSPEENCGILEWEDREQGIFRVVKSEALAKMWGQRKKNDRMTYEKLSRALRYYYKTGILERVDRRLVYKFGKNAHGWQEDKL
Procedure, shortened: as §1

[17] = target: T12, ETV3 (Homo sapiens, UniProt P41162-2 1-143); conditions: protein: recombinant; tags: N-terminal GST; dsDNA, one strand shown
T12 sequence: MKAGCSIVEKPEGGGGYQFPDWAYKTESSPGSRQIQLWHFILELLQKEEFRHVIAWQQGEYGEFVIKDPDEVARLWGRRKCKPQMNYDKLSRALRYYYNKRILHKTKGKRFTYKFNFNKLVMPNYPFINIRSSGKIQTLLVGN
Procedure, shortened: as §1

[18] = target: ETV6 (Homo sapiens, UniProt P41212 1-452); conditions: protein: recombinant; tags: N-terminal GST; dsDNA, one strand shown
ETV6, sequence (P41212 whole entry): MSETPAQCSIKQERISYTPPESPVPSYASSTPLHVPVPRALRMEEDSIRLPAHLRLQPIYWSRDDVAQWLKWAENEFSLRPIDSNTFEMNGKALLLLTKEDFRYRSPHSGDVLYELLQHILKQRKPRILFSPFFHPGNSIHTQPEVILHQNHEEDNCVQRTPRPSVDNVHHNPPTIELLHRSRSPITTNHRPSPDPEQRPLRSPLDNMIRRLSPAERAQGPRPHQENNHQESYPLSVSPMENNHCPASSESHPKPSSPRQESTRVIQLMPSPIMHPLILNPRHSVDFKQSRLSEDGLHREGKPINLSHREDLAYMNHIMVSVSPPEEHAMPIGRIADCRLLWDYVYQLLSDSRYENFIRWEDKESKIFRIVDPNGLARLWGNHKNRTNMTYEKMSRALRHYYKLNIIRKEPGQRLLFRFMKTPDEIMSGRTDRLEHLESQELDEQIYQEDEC
Procedure, shortened: as §1

Question: How did the binding signal [1] turn out when TGTTAA was run?
Answer: Its binding signal is 1.1 fold enrichment (6-mer frequency, TF over GST control).

Question: And the binding signal [2]?
Answer: The binding signal was 1.05 fold enrichment (6-mer frequency, TF over GST control).

Question: What about the binding signal [3] of the same sequence?
Answer: Its binding signal is 1.3 fold enrichment (6-mer frequency, TF over GST control).

Question: And the binding signal [4]?
Answer: Its binding signal is 1.19 fold enrichment (6-mer frequency, TF over GST control).

Question: And the binding signal [5]?
Answer: The binding signal was 1.17 fold enrichment (6-mer frequency, TF over GST control).

Question: And the binding signal [6]?
Answer: Its binding signal is 1.16 fold enrichment (6-mer frequency, TF over GST control).

Question: And the binding signal [7]?
Answer: The binding signal was 1.06 fold enrichment (6-mer frequency, TF over GST control).

Question: And the binding signal [8]?
Answer: The binding signal was 1.24 fold enrichment (6-mer frequency, TF over GST control).

Question: What about the binding signal [9] of the same sequence?
Answer: The binding signal was 1.67 fold enrichment (6-mer frequency, TF over GST control).

Question: What about the binding signal [10] of the same sequence?
Answer: The binding signal was 1.13 fold enrichment (6-mer frequency, TF over GST control).

Question: What about the binding signal [11] of the same sequence?
Answer: The binding signal was 1.19 fold enrichment (6-mer frequency, TF over GST control).

Question: And the binding signal [12]?
Answer: Its binding signal is 1.14 fold enrichment (6-mer frequency, TF over GST control).

Question: And the binding signal [13]?
Answer: The binding signal was 1.11 fold enrichment (6-mer frequency, TF over GST control).

Question: What about the binding signal [14] of the same sequence?
Answer: Its binding signal is 1.09 fold enrichment (6-mer frequency, TF over GST control).

Question: What about the binding signal [15] of the same sequence?
Answer: Its binding signal is 1.1 fold enrichment (6-mer frequency, TF over GST control).

Question: And the binding signal [16]?
Answer: The binding signal was 1.13 fold enrichment (6-mer frequency, TF over GST control).

Question: And the binding signal [17]?
Answer: The binding signal was 1.16 fold enrichment (6-mer frequency, TF over GST control).

Question: And the binding signal [18]?
Answer: Its binding signal is 1.16 fold enrichment (6-mer frequency, TF over GST control).
